TIM10 inh: growth inhibitors of isogenic TIM10 control yeast, primary screen, counter-screen for tim10-1 yeast inhibitor project, luminescence, uHTS; actives 1.4% (n = 330,000); AID 463195, 2010; S. cerevisiae TIM10 strain growth, BacTiter-Glo luminescence, 24 h; inhibition, % at 10 µM;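 active means inhibition of 40% or more at the single tested concentration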;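 further: wild-type TIM10 isogenic control strain grown at permissive 25 °C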
tim23-1 inh: growth inhibitors of tim23-1 mutant yeast, primary screen, luminescence, uHTS | S. cerevisiae tim23-1 growth, BacTiter-Glo luminescence, 24 h | inhibition, % at 20 µM | actives 1.3% (n = 330,000) | AID 463212, 2010;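 active means growth inhibition of the mutant yeast at or above 50%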;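 further: temperature-sensitive mutant grown at 25 °C; plate controls were DMSO-treated mutant yeast for no effect and medium wells lacking yeast for full effect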
PfHsp90 yeast 2: growth inhibition of PfHsp90-expressing yeast, primary screen, antimalarial PfHsp90 inhibitor project, S. cerevisiae, BacTiter-Glo luminescence, single point, set 2 | BacTiter-Glo ATP, 48 h; yeast lacking PDR1 and PDR3 efflux regulators | inhibition, % at 9.4 µM | actives 0.32% (n = 310,000) | AID 504621, 2011;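 active means every replicate shows inhibition above about 80%, whatever the replicate mean, limit read from the data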;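 further: 0% = DMSO neutral controls and 100% = 20 µM radicicol positive controls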
NALP1 yeast inh: NALP1 inflammasome inhibitors in reconstituted yeast, colorimetric, S. cerevisiae, triplicate retest; actives 0.61% (n = 280,000); S. cerevisiae NALP1/ASC/caspase-1 growth, X-gal OD620, 72 h; inhibition, % at 10 µM; in the data active means inhibition mostly above about 24%, no sharp cut-off; inactive means mostly below about 32%
SKKanGAS inh: S. pyogenes SKKanGAS growth inhibitors in kanamycin, primary screen, streptokinase expression inhibitor project, SKKanGAS strain, BacTiter-Glo luminescence; 6 h; inhibition, % at 7.5 µM; actives 1.3% (n = 300,000); AID 1662, 2009;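 active means mean replicate score, as percent of positive control median, at least 50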;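 further: strain carries kanamycin resistance gene driven by streptokinase promoter and grows in 40 µg/ml kanamycin; loss of luminescence reflects streptokinase promoter inhibition or plain growth inhibition; 0% = median of DMSO wells and 100% = positive control at its reference dose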
tim10-1 inh: growth inhibitors of tim10-1 mutant yeast, primary screen, luminescence, uHTS | actives 2.2% (n = 330,000) | S. cerevisiae tim10-1 ts strain growth, BacTiter-Glo, 24 h | inhibition, % at 20 µM;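 active means inhibition of at least 40%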;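 further: mutant grown at 25 °C; 0% = DMSO wells with yeast and 100% = wells holding no yeast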
tim23-1 conf: tim23-1 mutant yeast growth inhibitors, confirmation, luminescence, single concentration; shares compounds with tim23-1 inh; S. cerevisiae tim23-1 growth, BacTiter-Glo luminescence, 24 h; inhibition, % at 20 µM; actives 83% (n = 4,400); AID 463218, 2010;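 active means inhibition above about 39% in either of two replicate wells at 20 µM, limit read from the data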;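 further: temperature-sensitive tim23-1 mutant grown at 25 °C; 0% = DMSO wells with yeast and 100% = medium wells without yeast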
* marks the source's active call; other numbers are inactive results; . = no result given. Sampled rows, rich in hits. Any-hit rate of the full collection: about 4.8%.

SMILES	TIM10 inh	tim23-1 inh	PfHsp90 yeast 2	NALP1 yeast inh	SKKanGAS inh	tim10-1 inh	tim23-1 conf
COc1ccc(C(NC(=O)/C=C/c2ccco2)c2ccc(OC)cc2)cc1	-2.4	-15.8	4.5	11.7	4.6	-6.9	.
CCC(C(=O)O)n1nc(-c2ccccc2)c2cc(Cl)ccc21 (stereo unspecified)	-4.0	10.6	12.8	19.6	14.4	6.5	.
O=C(Nc1ccc2oc(-c3ccccc3)nc2c1)c1cccnc1	29.5	56.2*	14.7	7.6	7.1	13.2	71.0*
C#CCOCCOCCOCCNc1nc(N2CCN(C(=O)CCCCCCCCCCNC(=O)Cn3cc(C[C@@H](C)O)nn3)CC2)nc(N2CCN(C(=O)CCCCCCCCCCNC(=O)Cn3cc(C[C@@H](C)O)nn3)CC2)n1	-5.1	6.0	-2.8	.	.	4.3	.
Cc1ccc(S(=O)(=O)N2CCOCC2)cc1NC(=O)COC(=O)c1ccc(OCc2c(C)noc2C)cc1	-2.3	15.7	0.3	35.6	-6.7	4.4	.
O=C(COC(=O)c1nc(Cl)ccc1Cl)NCCc1ccccc1	9.8	19.2	-4.8	.	3.9	18.3	.
O=c1c(O)c(-c2ccccc2)oc2cc(O)cc(O)c12	-7.0	58.4*	17.5	.	.	-7.1	60.8*
COc1ccc(CCNS(=O)(=O)c2ccc(Br)cc2)cc1	-2.0	51.8*	3.4	3.8	-7.4	35.0	29.7
Cc1cc(C)c(NC(=O)CS(=O)CC(=O)N2CCN(c3cccc(C)c3C)CC2)c(C)c1 (stereo unspecified)	-7.7	89.5*	-0.2	22.0	-1.0	3.8	6.5
O=c1c(-c2ccccc2)c(-c2ccccc2)oc2cc(O)cc(O)c12	30.5	54.6*	123.4*	-10.5	5.3	21.8	-24.4
COC(=O)c1ccc(CN(c2ccccn2)S(=O)(=O)c2ccccc2)cc1	.	.	.	16.3	-3.5	.	.
CC1CCN(c2nnc(N3CCC(C)CC3)c3ccccc23)CC1	15.2	70.4*	-4.3	-7.6	3.6	13.2	57.3*
CN(CC(=O)Nc1ccccc1C(F)(F)F)C(=O)Cc1ccc(S(=O)(=O)N2CCOCC2)s1	1.2	2.7	-16.4	.	-5.2	16.1	.
O=Cc1cn(-c2ccccc2)nc1-c1cccnc1	39.7	62.0*	1.0	16.9	-2.9	27.6	57.3*
O=C(O)C(Oc1ccc2ccccc2c1)c1ccccc1 (stereo unspecified)	3.6	97.2*	9.0	.	-12.1	-16.1	7.7
CCc1oc2ccccc2c1C(=O)c1cc(Br)c(O)c(Br)c1	17.3	55.8*	-2.1	21.1	49.7*	-16.3	-19.9
C#CCOCCOCCOCCNc1nc(N2CCN(C(=O)CCCCCCCCCCNC(=O)Cn3cc(C[C@@H](C)O)nn3)CC2)nc(N2CCN(C(=O)CCCCCCCCCCNC(=O)[C@H](CCCCN)n3cc(C[C@@H](C)CC)nn3)CC2)n1	7.5	53.8*	9.0	.	.	34.5	56.2*
COc1cccc(/C=N/NC(=O)c2cc(C34CC5CC(CC(C5)C3)C4)[nH]n2)c1	9.7	65.7*	-5.5	.	7.0	9.3	41.5*
COc1ccc(/C=C2/C(=O)N(c3ccccc3)N=C2C)cc1Br	21.0	55.6*	-27.9	1.6	3.8	32.3	44.6*
Oc1cccc(-c2nc3ccccc3s2)c1	29.3	46.9	-21.2	10.9	-11.4	33.9	.
O=C(/C=C/c1ccccc1)Oc1cccc2cccnc12	13.3	53.5*	0.2	-21.6	-1.8	15.9	43.3*
COC(=O)c1sccc1NC(=O)CC1C(=O)NCCN1C(=O)Nc1cc(Cl)ccc1OC (stereo unspecified)	15.4	5.8	.	.	-4.0	9.4	.
COc1ccc(C(=O)OCC(=O)c2ccc3c(c2)NC(=O)CO3)cc1S(=O)(=O)N1CCOCC1	-7.4	-2.5	36.2	.	.	-7.4	.
COc1cc(NC(=S)Nc2ccccn2)cc(OC)c1	26.5	51.1*	13.2	10.1	-1.9	15.0	17.8
CCOC(=O)c1nnsc1NC(=O)Nc1ccc(OC)cc1	8.4	83.6*	-6.4	13.8	5.8	-14.2	1.9
CN(C)CCOc1ccc(-c2c(-c3ccsc3)sc3ccccc23)cc1	13.6	76.4*	23.7	.	.	25.1	56.9*

Screening results (PubChem BioAssay)
